High-throughput results from PubChem.
Most compounds without a hit are left out; they make up all but 8.9% or so of the library.
mHtt clearance – clearance of mutant huntingtin inclusions, primary screen, imaging, HeLa Exon1htt(103Q)mCFP, confocal imaging; AID 853, 2007; 47,000 compounds, 0.42% hits; inhibition, % at 1.5 µM; aggregate imaging; zero = plate's median compound well;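 active = inhibition of aggregate fluorescence above about 70%, also judged a hit by eye on the cell image, limit read from the data, passing the limit was not always enough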;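 note: cells exposed to compound for three days before fixation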
M1 antagonist – antagonists of rat M1 muscarinic receptor; Muscarinic acetylcholine receptor M1 (Rattus norvegicus), P08482; CHO-M1 cells, Fluo-4 calcium, ACh EC80 antagonist mode; active compounds read low; B-score at 10 µM; 64,000 compounds, 3.4% hits;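 active = calcium fluorescence response, raw or row-and-column corrected B-score, differing from the plate sample mean either way at a set confidence level, mostly lower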
M1 agonist – M1 muscarinic receptor agonists, primary screen, CHO-M1 cells, Fluo-4 calcium, agonist mode; Muscarinic acetylcholine receptor M1; AID 626, 2007; 64,000 compounds, 3% hits; B-score at 10 µM; Fluo-4 calcium fluorescence; active compounds read high;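 active = fluorescence rise, raw or as B-score row- and column-corrected plate score, outside the 99.7% band of its plate's samples, either direction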
D1 allo mod – D1 CRE-luciferase signal change, two-sided – cell-based, HEK293 D1, dopamine EC30, D1 allosteric modulator project, primary screen. D(1A) dopamine receptor (Homo sapiens), P21728. dopamine EC30 potentiation; actives deviate in either direction. B-score at 10 µM. 58,000 compounds, 5.9% hits. AID 641, 2007;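 active = luminescence count or its row- and column-corrected plate score outside the 99.7% band of the plate's sample wells, on either side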
WNV protease inh – inhibitors of WNV NS2B-NS3 protease, primary screen, biochemical, fluorogenic substrate; fluorogenic substrate Ex360/Em465; active compounds read low; 65,000 compounds, 0.18% hits; Genome polyprotein (West Nile virus), P06935; z-score (test concentration not listed); in the data active = z-score below about -3
Target sequence (P06935 1371-1501 limits assumed): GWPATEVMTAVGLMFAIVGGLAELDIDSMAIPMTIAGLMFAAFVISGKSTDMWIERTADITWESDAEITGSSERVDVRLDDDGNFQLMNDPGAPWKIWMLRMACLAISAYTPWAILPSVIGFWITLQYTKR
Target sequence (P06935 1502-1679 limits assumed): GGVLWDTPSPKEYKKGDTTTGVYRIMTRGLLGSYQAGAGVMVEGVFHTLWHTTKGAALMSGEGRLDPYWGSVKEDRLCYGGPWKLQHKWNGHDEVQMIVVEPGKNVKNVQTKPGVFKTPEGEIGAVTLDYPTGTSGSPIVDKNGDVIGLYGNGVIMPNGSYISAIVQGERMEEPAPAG
M1 antag conf – rat M1 muscarinic receptor antagonists, confirmation, CHO cells, Fluo-4 calcium, duplicate | 1,700 compounds, 43% hits | calcium response (max-min fluorescence) at 10 µM | ACh EC80 antagonism; active compounds read low | shares compounds with M1 antagonist;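 active = calcium response below the same-plate mean of wells given acetylcholine alone at its 80%-effect dose, minus 3 SD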;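 note: raw fluorescence intensity difference in arbitrary instrument units and not normalized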
mGluR4 antag – human mGluR4 response to M1 antagonist hits, M1 allosteric modulator project, cell-based, antagonist mode, secondary assay 1 | shares compounds with M1 antagonist | CHO-mGluR4 calcium flux, Fluo-4 fluorescence, glutamate EC80; active compounds read low | AID 678, 2007 | 1,700 compounds, 0.9% hits | fluorescence response (max-min) at 10 µM;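 active = fluorescence response below the plate's average for near-maximal glutamate wells, less 3 SD of those wells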;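 note: raw unnormalized fluorescence span taken in the window right after glutamate addition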
An asterisk follows results filed as active.

How did Cc1ccc(N2C(=O)CSC23C(=O)Nc2ccccc23)cc1 (stereo not given) do in these assays?
M1 antagonist: -3.2*; M1 agonist: 1.5; D1 allo mod: -0.1; WNV protease inh: 0.66; M1 antag conf: 428; mGluR4 antag: 217

How did O=S(=O)(c1ccc(F)cc1)N1CCC(N2CCN(c3ccccc3)CC2)CC1 do in these assays?
mHtt clearance: 8; M1 antagonist: -0.42; M1 agonist: -0.52; D1 allo mod: -2.5; WNV protease inh: 0.16

What do the screens show for `COCCn1nnnc1C(c1ccccc1OC)N1CCc2ccccc2C1` (stereo not given)?
mHtt clearance: 15; M1 antagonist: -0.15; M1 agonist: 0.64; D1 allo mod: -0.5; WNV protease inh: -0.57

Results for COc1ccccc1CNc1ncnc2c1nnn2Cc1ccccc1 ?
mHtt clearance: -25; M1 antagonist: 0.73; M1 agonist: 0.47; D1 allo mod: -0.024; WNV protease inh: -0.73

Results for O=S1(=O)CC=C(CSc2nc3ccccc3[nH]2)C1 ?
M1 antagonist: -2.3*; M1 agonist: 0.056; WNV protease inh: 0.93; M1 antag conf: 566; mGluR4 antag: 201

Results for Cc1cccc(-c2noc(CCCOc3ccc(Cl)cc3Cl)n2)c1 ?
mHtt clearance: -15

What do the screens show for `Cc1ccc(NC(=O)Cn2cccc2)c(Br)c1`?
mHtt clearance: 32; M1 antagonist: -2.9*; M1 agonist: 0.37; D1 allo mod: -1.3; WNV protease inh: -0.46; M1 antag conf: 566; mGluR4 antag: 247

What do the screens show for `O=C(Cc1nn[nH]n1)NCc1ccccc1Cl`?
M1 antagonist: 0.17; M1 agonist: 0.11; D1 allo mod: 0.3; WNV protease inh: 0.29

What do the screens show for `CCOC(=O)CSCC(=O)Nc1c(C(=O)C2CC2)oc2ccccc12`?
mHtt clearance: -46

Results for Cc1ccc(Cn2c(CN3CC(C)OC(C)C3)nc3c2c(=O)[nH]c(=O)n3C)cc1 (stereo not given) ?
M1 antagonist: -5.2*; M1 agonist: 0.036; D1 allo mod: 0.0035; WNV protease inh: 0.24; M1 antag conf: 546; mGluR4 antag: 183

How did CCOC(=O)c1c(-c2ccccc2)oc2ccc(O)c(CN3CCOCC3)c12 do in these assays?
mHtt clearance: 20; M1 antagonist: -0.062; M1 agonist: 0.012; D1 allo mod: 0.48; WNV protease inh: 0.38

What do the screens show for `CCN(CC)c1cccc(OC2=NS(=O)(=O)c3ccccc32)c1`?
mHtt clearance: 21; M1 antagonist: -0.56; M1 agonist: 0.025; D1 allo mod: -0.1; WNV protease inh: -1.3

What do the screens show for `CCn1c(CNc2ccccc2Cl)nnc1SCC(=O)NCc1ccccc1`?
M1 antagonist: -3*; M1 agonist: 0.34; D1 allo mod: -0.051; WNV protease inh: -0.25; M1 antag conf: 465*; mGluR4 antag: 239

What do the screens show for `OC(COCc1ccc(Cl)cc1)CN1CCN(CC(O)COCc2ccc(Cl)cc2)CC1` (stereo not given)?
M1 antagonist: -1.9*; M1 agonist: 0.68; D1 allo mod: -0.88; WNV protease inh: -0.16; M1 antag conf: 444*; mGluR4 antag: 255

Results for Cc1cccc(OCC(=O)Nc2ccc3c(c2)OCCO3)c1 ?
M1 antagonist: -5*; M1 agonist: 0.28; D1 allo mod: -1.5; WNV protease inh: -0.25; M1 antag conf: 653; mGluR4 antag: 247

How did COc1cccc(C(=O)N(CN2CCCC2=O)c2cc(C)on2)c1 do in these assays?
mHtt clearance: 6; M1 antagonist: -3.4*; M1 agonist: -0.43; WNV protease inh: -1.1; M1 antag conf: 545; mGluR4 antag: 190

How did CC(C)CCn1c(SCCc2ccccc2)nc2c1c(=O)[nH]c(=O)n2C do in these assays?
M1 antagonist: 0.36; M1 agonist: -0.0074; D1 allo mod: -0.54; WNV protease inh: 1.1

Results for CCCC(CCC)C(=O)OC1C[C@H]2CC[C@@H](C1)[N+]2(C)C (stereo not given in full) ?
M1 antagonist: -15*; M1 agonist: -0.15; D1 allo mod: -0.37; WNV protease inh: -2.9; M1 antag conf: 30*; mGluR4 antag: 246

What do the screens show for `O=C1c2cccnc2C(=O)N1CO`?
mHtt clearance: -8; M1 antagonist: -2.4*; M1 agonist: -0.78; WNV protease inh: 0.83; M1 antag conf: 581; mGluR4 antag: 216

How did O=C(CN1CCN(CCOCCO)CC1)N1c2ccccc2Sc2ccc(Cl)cc21 do in these assays?
mHtt clearance: -18; M1 antagonist: -17*; M1 agonist: -0.34; D1 allo mod: 0.56; WNV protease inh: -0.59; M1 antag conf: 24*; mGluR4 antag: 236

What do the screens show for `CCOC(=O)c1nn(-c2ccc(OC)cc2)c(=O)c2c(NC(=O)c3ccco3)scc12`?
M1 antagonist: -0.071; M1 agonist: -0.0097; D1 allo mod: -1.1; WNV protease inh: -1

What do the screens show for `COc1ccccc1N1CSC2=C(C#N)C(c3ccc(SC)cc3)CC(=O)N2C1` (stereo not given)?
mHtt clearance: inconclusive; M1 antagonist: 0.92; M1 agonist: -0.0077; D1 allo mod: -0.22; WNV protease inh: -0.33

How did C=CCn1c(SCCN2CCCCC2)nc2c1c(=O)[nH]c(=O)n2C do in these assays?
M1 antagonist: -2.7*; M1 agonist: 0.032; D1 allo mod: -0.79; WNV protease inh: -0.8; M1 antag conf: 468; mGluR4 antag: 203

What do the screens show for `CCNC(=O)CC1C(=O)N(c2ccc(F)cc2)C(=O)N1Cc1ccccn1` (stereo not given)?
M1 antagonist: 0.034; M1 agonist: 0.27; D1 allo mod: 0.02; WNV protease inh: 0.46

What do the screens show for `CCN(CC(=O)Nc1c(C(=O)OC)[nH]c2ccc(C)cc12)c1ccc2c(c1)OCO2`?
mHtt clearance: -15; M1 antagonist: 0.23; M1 agonist: 0.17; D1 allo mod: 0.52; WNV protease inh: 1.2

What do the screens show for `O=C(NCc1ccc(C(F)(F)F)cc1)C1CC(c2c(Cl)cccc2Cl)=NO1` (stereo not given)?
mHtt clearance: -21
